The panel holds about 83,000 compounds, 20% with a hit somewhere; the sample as a whole holds those more often.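 Interpretation: 100, growth as untreated; towards 0, rising growth inhibition; 0, no net growth; 0 to -100, cell death. Compounds scoring below 10 were considered active.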 A number with no mark means an inactive call. The source made the active and inactive calls.
These molecules were tested on MCF7 breast (assay: NCI-60 one-dose screen, 48 h (100 = growth as untreated, 0 = no growth, -100 = all killed)). Conditions: 10 µM unless noted.
Description: Growth inhibition of the MCF7 human tumor cell line is measured as a screen for anti-cancer activity. Cells are grown in 96 well plates and exposed to the test compound for 48 hours. Compounds are tested at a single concentration, which is 10^-5 M for most compounds. The reported endpoint is percent growth (GI% or GIPRCNT), where numbers from 0 - 100% represent growth inhibition, and numbers from -100% - 0 represent cell death. For example, a value of 40 represents 60% growth inhibition. A value of 0 means no net growth occurred over the course of the experiment. A value of -40 indicates 40% of cells at the beginning of the experiment died by the end of the experiment. A value of -100 means all cells are dead at the end of the experiment.
NCI-60 Human Tumor Cell Lines Screen was performed using the standard one-dose NCI protocol, which is described in more detail at https://dtp.cancer.gov/discovery_development/nci-60/default.htm.
Compounds with GIPRCNT values below 10 were considered active. Activity score was based on GIPRCNT using the following formula: […]
Score is 0 for GIPRCNT values of 100 or above, 50 for GIPRCNT values of 0, and 100 for GIPRCNT values of -100.

Going from `Cc1ccc(S(=O)(=O)NCCCNc2cc(-c3cn(C(C)(C)C)nc3-c3cccc(O)c3)ccn2)cc1` to `Cc1ccc(S(=O)(=O)NC(=O)n2cc(-c3ccncc3)c(-c3ccc(Cl)c(O)c3)n2)cc1`, the growth rises from 45.7% to 124%.

Going from `O=[N+]([O-])c1cccc(-c2nc3sccn3c2-c2ccnc(NCCCNS(=O)(=O)c3ccc(C(F)(F)F)cc3)n2)c1` to `Nc1cccc(-c2nc3sccn3c2-c2ccnc(NCCNS(=O)(=O)c3ccc(C(F)(F)F)cc3)n2)c1`, the growth rises from 14.9% to 32.8%.

First: Cc1ccc(S(=O)(=O)n2cc(C(=O)C(=O)N3CCOCC3)c3ccccc32)cc1
Second: CCOC(=O)c1cn2c3c(cc(C)cc3c1=O)C(=O)/C(=C/c1ccccc1)C2
The growth of the first is higher: 99.4% for the first, 86.7% for the second.

First: CC(=O)Oc1csc(N(C(C)=O)c2cccc(C(F)(F)F)c2)n1
Second: CC(=O)c1cc2c(N)c(C(=O)Nc3cccc4c3OCCO4)sc2nc1C
The growth of the first is lower: 90.8% for the first, 94.9% for the second.

Going from `COc1ccc(/C=C2/C(=O)NC(SCC(=O)N3CCN(c4cc5c(cc4F)c(=O)c(C(=O)O)cn5C4CC4)CC3)=NC2N)cc1OC` (stereo not given) to `COc1ccc(C2=CC(c3cc(OC)c(OC)c(OC)c3)NC(=O)N2)cc1OC` (stereo not given), the growth falls from 98% to 15%.

Going from `CN1CCN(Cc2ccc(NC(=O)c3cncc(C#Cc4cnc(N)c5ccncc45)c3)cc2C(F)(F)F)CC1` to `COc1cc(Nc2ncccc2C(=O)NCc2cn(Cc3cccc(Oc4ccccc4)c3)nn2)cc(OC)c1`, the growth falls from 35.6% to 18.3%.

Going from `CC(C)NCCCNC1=C(Cl)C(=O)c2ccccc2C1=O` to `CC(C)CSc1nc(NN)c(C#N)c(-c2ccccc2)n1`, the growth rises from 63.4% to 88.2%.

Going from `CC(=O)Nc1ccc(/C=C/C(=O)c2ccccc2)cc1` to `CN(C)CC(C(=O)c1ccccc1)c1ccccc1` (stereo not given), the growth falls from 56.4% to 10.5%.

Going from `CN(CCCCCl)P(=O)(OCc1ccc([N+](=O)[O-])o1)C(F)(F)C[C@H](NC(=O)CNC(=O)c1ccc(N=[N+]=[N-])cc1)C(=O)NCCc1ccc(O)cc1` (stereo not given in full) to `O=C(NNC(=O)N1c2ccccc2C=Cc2ccccc21)c1ccc2ccccc2c1`, the growth rises from 61.6% to 86%.

Going from `O=c1ccn(-c2ncnc3nc[nH]c23)cc1` to `O=[N+]([O-])c1cnc(Sc2ccncn2)s1`, the growth falls from 88% to 31.5%.

First: Clc1ccccc1-c1nc2ccccc2[nH]1
Second: ClC(Cl)c1nc(-c2cccnc2)n2nc(-c3ccccc3)cc2n1
The growth of the first is higher: 82.8% for the first, 50.6% for the second.

Compared with `O=[N+]([O-])c1ccc(/C=C/C2(CCl)OCCO2)cc1`, `CC1(c2ccc(Cl)cc2)OC(=O)CC(=O)O1` is lower in growth: 106% for the first, 101% for the second.

First: COc1cc(Cn2cc3c(c2)-c2oncc2CC3)cc(OC)c1OC
Second: COc1cc(-c2nc(N=Nc3c(O)[nH]c4ccc(Br)cc34)[nH]c(=O)c2C#N)cc(OC)c1OC
The growth of the first is lower: 13.2% for the first, 99.7% for the second.

Compared with `C=C[C@@H]1C[C@H](O)Cc2cc(F)ccc2N1`, `CC(C)c1ccc2occ(C=C3C(=O)NC(=O)NC3=O)c(=O)c2c1` is lower in growth: 107% for the first, 80.8% for the second.

Going from `CCCCCCCCN(CCCCCCCC)CCCCCCNc1cc(OC)cc2cccnc12` to `OCCCCCCNc1ncnc2cc(Cl)ccc12`, the growth rises from 61.7% to 97.8%.

Compared with `C=CCn1c2ccccc2c2c3c(c4c5ccccc5n(CC=C)c4c21)C(=O)N(O)C3=O`, `O=C1NN(C(=O)c2ccc(Cl)cc2)C(c2ccccc2)=N/C1=C\c1cn(-c2ccccc2)nc1-c1ccccc1` is higher in growth: 13% for the first, 91.3% for the second.

Compared with `C=C1CCC[C@]2(C)CCC[C@H](C)[C@@H](OC(C)=O)[C@@H]3OC(=O)C(=C)[C@@H]3C[C@H]1O2`, `COc1ccc(C2CC(c3ccc(OC)cc3OC)=NN2c2ccc(S(N)(=O)=O)cc2)cc1` (stereo not given) is higher in growth: 57.4% for the first, 86% for the second.

Compared with `Cc1nc2ncccc2nc1Nc1ccc(S(=O)(=O)Nc2ccccn2)cc1`, `N#C/C(=C1C=C/C(=N/O)C(Cl)=C/1)c1ccc(Cl)cc1` is lower in growth: 92.7% for the first, 13.7% for the second.

In the case of `COc1ccc(/C=N\NC(=O)CN2CCN(c3cc4c(cc3F)c(=O)c(C(=O)N/N=C/c3ccc(OC)c(OC)c3)cn4C3CC3)CC2)cc1OC`, the growth is reported as -4.9% (active).
`O=C(Nc1cccc(-n2cc(-c3ccncc3)c(-c3ccc(Cl)c(O)c3)n2)c1)Nc1ccc(Cl)c(C(F)(F)F)c1` was tested, and the growth was -16.6% (active).
For `CN(C)CCN1C(=O)c2ccc3c4c(ccc(c24)C1=O)C(=O)N(CCN=C=S)C3=O`, the growth was -67.7% (active).
With `COc1cc(NC(N)=NCCC(C)(C)Oc2ccc(C(F)(F)F)cc2)ncc1C#N` the growth was -71.1% (active).

Source: PubChem BioAssay (NCI)
